Among the data in PubChem BioAssay (EPA / NIEHS) are outcome and AC50 values, retold here.

In assay [1] the target is Glucocorticoid receptor (Homo sapiens) (UniProt P04150). In words: ATG_GR_TRANS: Attagene TRANS-FACTORIAL HepG2 Assay for human Glucocorticoid Receptor (GR) (AID 2282978; active = hit-call score of the fitted dose curve at least 0.9, where 1 is the maximum;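 note: activators score as hits since higher reporter transcript over DMSO is fitted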). To be noted: HepG2 Attagene TRANS GR reporter, mRNA transcription. The method, boiled down: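 Exogenous NR-GAL4 fusion activity was assessed through induced GAL4-UAS reporter transcripts in transfected human HepG2 cells, quantified after 24 h by RT-PCR and fluorescent capillary electrophoresis with DMSO as baseline.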

For assay [2], the target named is Oxysterols receptor LXR-alpha (Homo sapiens) (UniProt Q13133). In words: ATG_LXRa_TRANS: Attagene TRANS-FACTORIAL HepG2 Assay for human Liver X Receptor alpha (LXRa) (AID 2282980; active = hit-call score of the fitted dose curve at least 0.9, where 1 is the maximum). As to conditions: HepG2 Attagene TRANS reporter, LXRa transactivation. The method, boiled down:
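Chemical-induced reporter mRNA measured by RT-PCR with fluorescent labelling and capillary electrophoresis after 24 h dosing of transiently transfected HepG2 cells expressing exogenous NR-Gal4 chimeras; increases scored against DMSO baseline.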

Assay [3] is described as follows: ATG_M_06_TRANS: Attagene TRANS-FACTORIAL HepG2 Assay for M06 Transcription Factor (Internal Marker) (AID 2282983; active = hit-call score of the fitted dose curve at least 0.9, where 1 is the maximum). As to conditions: HepG2 Attagene TRANS M06 internal marker reporter. Put shortly: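 Cells: HepG2, transient multi-reporter transfection. Exposure: 24 h. Detection: RT-PCR, 6-FAM labelling, HpaI digestion (2 h, 37 °C), capillary electrophoresis. Baseline: DMSO.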

Assay [4] is described as follows: ATG_M_32_TRANS: Attagene TRANS-FACTORIAL HepG2 Assay for M32 Transcription Factor (Internal Marker) (AID 2282984; active = hit-call score of the fitted dose curve at least 0.9, where 1 is the maximum;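 note: transcript level of a background control reporter unit measured by RT-PCR and capillary electrophoresis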). To be noted: HepG2 Attagene TRANS M32 internal marker reporter. Put shortly:
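Capillary electrophoresis of 6-FAM-labelled reporter fragments gives the signal; data fitted for gain over DMSO negative control. Source: HepG2 cells bearing transient multiple reporter transcription units, 24 h exposure.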

The target in assay [5] is Nuclear receptor subfamily 4 group A member 2 (Homo sapiens) (UniProt P43354). In words: ATG_NURR1_TRANS: Attagene TRANS-FACTORIAL HepG2 Assay for human Nuclear Receptor Related Protein 1 (NURR1) (AID 2282985; active = hit-call score of the fitted dose curve at least 0.9, where 1 is the maximum). To be noted: HepG2 Attagene TRANS reporter, mRNA readout. The method, boiled down:
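HepG2 / transient MRTU transfection / 24 h compound exposure / RT-PCR + CE fluorescence of reporter mRNA / gain-of-signal vs DMSO.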

Assay [6] deals with Transcriptional activator Myb (Homo sapiens) (UniProt P10242). The experiment in a line: ATG_Myb_CIS: Attagene CIS-FACTORIAL HepG2 Assay for human Myeloblastosis (Myb) Proto-Oncogene Transcription Factor (AID 2282986). As to conditions: HepG2 Attagene CIS-FACTORIAL Myb reporter transcription; actives raise or lower the signal. The method, boiled down:
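In this HepG2 transient-transfection format, cis-regulated reporter mRNA is quantified 24 h post-dosing by RT-PCR with capillary electrophoresis, fitted bidirectionally to DMSO baseline.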

Assay [7] concerns the target Nuclear respiratory factor 1 (Homo sapiens) (UniProt Q16656). In words: ATG_NRF1_CIS: Attagene CIS-FACTORIAL HepG2 Assay for human Nuclear Respiratory Factor 1 (NRF1) Orphan Gene (AID 2282987). To be noted: HepG2 NRF1 cis-element reporter, Attagene multiplex; actives raise or lower the signal. Put shortly: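 Using DMSO as baseline, gain- or loss-of-signal was fitted for reporter mRNA levels in HepG2 cells transiently transfected with cis-regulated reporter units. Samples were taken 24 h after dosing and read by RT-PCR with capillary electrophoresis.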

The nature of assay [8]: ATG_NFI_CIS: Attagene CIS-FACTORIAL HepG2 Assay for human Nuclear Factor I (NFI) (AID 2282989). To be noted: HepG2 cis-regulatory reporter, NFI response element transcription; actives raise or lower the signal. Put shortly: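 Transient MRTU transfection of HepG2 → 24 h chemical dosing → total RNA, oligo(dT) RT → PCR, 6-FAM primer extension, HpaI cut → capillary electrophoresis. Endpoint fitted bidirectionally relative to DMSO.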

The target of assay [9] is Myc proto-oncogene protein (Homo sapiens) (UniProt P01106). In words: ATG_Myc_CIS: Attagene CIS-FACTORIAL HepG2 Assay for human Myelocytomatosis (Myc) Proto-Oncogene Transcription Factor (AID 2282990). To be noted: HepG2, Attagene cis-reporter transcription factor activity; actives raise or lower the signal. The method, boiled down:
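Read-out: fluorescent reporter mRNA fragments resolved by capillary electrophoresis after RT-PCR. Human HepG2 liver cells carried transfected cis-element reporter units and were dosed for 24 h. Gain or loss of signal fitted relative to DMSO baseline.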

Assay [10] can be described thus: ATG_NF_kB_CIS: Attagene CIS-FACTORIAL HepG2 Assay for human Nuclear Factor Kappa B (NF-kB) (AID 2282991). As to conditions: HepG2 Attagene cis-factorial NF-kB reporter mRNA; actives raise or lower the signal. The method, boiled down:
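Endpoint from a 52-component multiplexed HepG2 reporter panel: cis-regulated transcription units transiently transfected, 24 h dosing, reporter mRNA quantified by RT-PCR and capillary electrophoresis, scored as increase or decrease against DMSO.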

Assay [11] is described as follows: ATG_NRF2_ARE_CIS: Attagene CIS-FACTORIAL HepG2 Assay for human Nuclear Factor Erythroid 2 Related Factor 2 (NFR2) response to Antioxidant Response Elements (ARE) (AID 2282992).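 For AC50: reporter mRNA level measured by RT-PCR and capillary electrophoresis fluorescence.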 As to conditions: HepG2 Attagene ARE/NRF2 reporter, transcription factor activity; actives raise or lower the signal. The method, boiled down: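 HepG2 cells transiently transfected with multiplexed cis-regulated reporter transcription units measure endogenous transcription factor activity. Reporter mRNA at 24 h is quantified by RT-PCR, fluorescent labelling and capillary electrophoresis, with bidirectional fitting relative to DMSO.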

A short description of assay [12]: ATG_Oct_MLP_CIS: Attagene CIS-FACTORIAL HepG2 Assay for human Octamer-Binding Transcription Factor (Oct) (AID 2282993). As to conditions: HepG2 Attagene cis-factorial Oct reporter, mRNA; actives raise or lower the signal. The method, boiled down: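 Transient MRTU transfection of HepG2 → 24 h compound treatment → RNA isolation, reverse transcription, PCR → 6-FAM primer extension, HpaI digest → capillary electrophoresis. Activity fitted both directions against DMSO.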

The target in assay [13] is Cellular tumor antigen p53 (Homo sapiens) (UniProt P04637). The experiment in a line: ATG_p53_CIS: Attagene CIS-FACTORIAL HepG2 Assay for human p53 Transcription Factor (AID 2282994). As to conditions: HepG2 p53 cis-element reporter, Attagene mRNA; actives raise or lower the signal. Put shortly: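 HepG2 cells transiently transfected with multiplexed cis-regulated reporter transcription units read endogenous TF activity. After 24 h compound exposure, reporter mRNA was quantified by RT-PCR, fluorescent labelling, HpaI digestion and capillary electrophoresis; bidirectional fits versus DMSO baseline.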
Cellular tumor antigen p53 (Homo sapiens), sequence (P04637 whole entry, looked up): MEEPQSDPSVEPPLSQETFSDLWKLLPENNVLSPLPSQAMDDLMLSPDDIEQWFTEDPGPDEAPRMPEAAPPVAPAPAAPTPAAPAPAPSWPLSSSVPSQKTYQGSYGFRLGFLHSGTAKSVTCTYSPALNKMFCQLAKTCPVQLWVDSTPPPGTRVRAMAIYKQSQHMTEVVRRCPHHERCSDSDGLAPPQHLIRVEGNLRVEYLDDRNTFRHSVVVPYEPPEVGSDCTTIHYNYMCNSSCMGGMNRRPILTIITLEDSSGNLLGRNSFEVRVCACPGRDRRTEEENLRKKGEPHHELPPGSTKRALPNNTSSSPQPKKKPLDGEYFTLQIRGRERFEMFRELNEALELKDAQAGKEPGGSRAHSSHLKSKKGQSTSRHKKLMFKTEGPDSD

The nature of assay [14]: BSK_3C_TissueFactor: BioMAP Diversity Plus: 3C Assay for Tissue Factor Biomarker Activity (AID 2282997). To be noted: BioMAP 3C HUVEC, tissue factor biomarker readout; actives raise or lower the signal. The method, boiled down:
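Dosing of human umbilical vein endothelial cells preceded a 24 h incubation. Tissue Factor was then read by ELISA, with increases and decreases both scored relative to DMSO controls.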

Assay [15] is described as follows: BSK_3C_VCAM1: BioMAP Diversity Plus: 3C Assay for Vascular cell adhesion molecule 1 (VCAM1) Biomarker Activity (AID 2282999). To be noted: BioMAP 3C HUVEC, VCAM1 ELISA, cytokine-stimulated; actives raise or lower the signal. The method, boiled down:
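Human umbilical vein endothelial cells (3C system), biomarker read by ELISA 24 h after dosing; bidirectional fit against DMSO baseline. Cytotoxicity tracked by SRB total-protein staining in parallel cultures at biomarker time.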

Assay [16] is described as follows: BSK_4H_Eotaxin3: BioMAP Diversity Plus: 4H Assay for Eotaxin 3 Biomarker Activity (AID 2283000).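 Note: CCL26 protein level quantified by ELISA in parallel with SRB cytotoxicity check.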 To be noted: primary human endothelial cells (HUVEC); actives raise or lower the signal. Put shortly:
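Human umbilical vein endothelial cells (BSK_4H system) dosed with test chemical; Eotaxin-3 (CCL26) measured by ELISA 24 h after dosing. Bidirectional curve fitting relative to DMSO negative control as baseline.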

Assay [17] concerns the target human Peroxisome Proliferator-activated Receptor alpha (PPARa), PPARA (gene 5465) (UniProt Q07869). In words: ATG_PPARa_TRANS: Attagene TRANS-FACTORIAL HepG2 Assay for human Peroxisome Proliferator-activated Receptor alpha (PPARa) (AID 2283001; active = hit-call score of the fitted dose curve at least 0.9, where 1 is the maximum). The method, boiled down:
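Measures transcriptional activity of an exogenous chimeric PPARa-Gal4 protein in transiently transfected HepG2 cells after 24 h dosing. Reporter mRNA quantified via RT-PCR and capillary electrophoresis; DMSO served as negative control.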

In assay [18] the target is Bile acid receptor (Homo sapiens) (UniProt Q96RI1). In words: ATG_FXR_TRANS: Attagene TRANS-FACTORIAL HepG2 Assay for Farnesoid X Receptor (FXR) (AID 2282979; active = hit-call score of the fitted dose curve at least 0.9, where 1 is the maximum;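 note: hits raise reporter mRNA above DMSO so AC50 marks FXR activation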). To be noted: HepG2 Attagene TRANS FXR-GAL4 reporter transcription. Put shortly: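 Reporter transcripts from transfected HepG2 cells were measured 24 h after dosing, using RT-PCR with capillary electrophoresis of 6-FAM-labelled fragments. The read-out reflects activity of exogenous FXR-Gal4 chimera on GAL4-UAS units, with induction relative to DMSO.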
Bile acid receptor (Homo sapiens), sequence (Q96RI1 whole entry, looked up, the tested form may be a part): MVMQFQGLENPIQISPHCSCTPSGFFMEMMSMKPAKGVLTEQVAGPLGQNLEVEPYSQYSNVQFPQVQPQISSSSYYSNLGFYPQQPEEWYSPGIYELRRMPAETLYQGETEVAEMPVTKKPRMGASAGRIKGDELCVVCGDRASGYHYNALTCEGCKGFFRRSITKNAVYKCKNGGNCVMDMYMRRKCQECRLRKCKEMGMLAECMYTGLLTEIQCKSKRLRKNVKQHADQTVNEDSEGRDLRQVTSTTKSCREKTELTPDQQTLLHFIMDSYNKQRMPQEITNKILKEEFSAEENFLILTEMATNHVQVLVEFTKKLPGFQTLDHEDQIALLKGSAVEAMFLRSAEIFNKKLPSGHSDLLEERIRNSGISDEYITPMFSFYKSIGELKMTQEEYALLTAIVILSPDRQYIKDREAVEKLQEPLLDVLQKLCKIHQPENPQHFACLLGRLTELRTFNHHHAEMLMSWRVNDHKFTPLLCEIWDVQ

Assay [19] addresses Oxysterols receptor LXR-beta (Homo sapiens) (UniProt P55055). In words: ATG_LXRb_TRANS: Attagene TRANS-FACTORIAL HepG2 Assay for human Liver X Receptor beta (LXRb) (AID 2282981; active = hit-call score of the fitted dose curve at least 0.9, where 1 is the maximum). To be noted: HepG2 Attagene TRANS GAL4-LXRb reporter, mRNA. The method, boiled down: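 Gain-of-signal mRNA reporter endpoint, DMSO as negative control. Transiently transfected HepG2 cells carrying the NR-Gal4 chimera and GAL4-UAS reporter units were treated 24 h; transcripts quantified by RT-PCR and capillary electrophoresis fluorescence.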

The nature of assay [20]: BSK_3C_uPAR: BioMAP Diversity Plus: 3C Assay for Urokinase-type plasminogen activator receptor (uPAR) Biomarker Activity (AID 2282998). As to conditions: BioMAP 3C HUVEC, uPAR biomarker ELISA; actives raise or lower the signal. Put shortly:
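ELISA readout of uPAR on human vascular endothelium (umbilical vein primary cells), taken 24 h after chemical dosing. Increases and decreases are both fitted relative to DMSO vehicle.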

Values joined by “and” are separate entries in the source; they are usually repeats but may differ in a detail not shown here. Identical values can stand only once. Inconclusive results are not listed. Some compounds were tested as several samples or in several runs, with calls that do not always agree. Active and inactive are the calls of the source. Rule for the calls, unless noted: active = hit-call score of the fitted dose curve at least 0.9, where 1 is the maximum; inactive = score below 0.9.

human Peroxisome Proliferator-activated Receptor alpha (PPARa), PPARA (gene 5465), sequence (Q07869 whole entry, looked up, the tested form may be a part): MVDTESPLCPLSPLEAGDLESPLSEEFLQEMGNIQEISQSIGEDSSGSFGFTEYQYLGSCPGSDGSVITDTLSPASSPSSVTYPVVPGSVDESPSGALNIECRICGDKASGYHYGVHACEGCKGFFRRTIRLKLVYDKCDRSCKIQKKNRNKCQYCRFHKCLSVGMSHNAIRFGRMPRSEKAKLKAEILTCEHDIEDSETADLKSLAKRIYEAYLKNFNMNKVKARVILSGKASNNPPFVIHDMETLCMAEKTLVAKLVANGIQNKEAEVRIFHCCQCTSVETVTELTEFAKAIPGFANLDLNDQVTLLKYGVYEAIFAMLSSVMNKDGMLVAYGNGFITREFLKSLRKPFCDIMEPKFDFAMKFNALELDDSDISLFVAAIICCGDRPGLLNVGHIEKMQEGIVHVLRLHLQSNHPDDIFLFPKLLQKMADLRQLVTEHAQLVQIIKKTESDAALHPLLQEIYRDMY
Nuclear receptor subfamily 4 group A member 2 (Homo sapiens), sequence (P43354 whole entry, looked up): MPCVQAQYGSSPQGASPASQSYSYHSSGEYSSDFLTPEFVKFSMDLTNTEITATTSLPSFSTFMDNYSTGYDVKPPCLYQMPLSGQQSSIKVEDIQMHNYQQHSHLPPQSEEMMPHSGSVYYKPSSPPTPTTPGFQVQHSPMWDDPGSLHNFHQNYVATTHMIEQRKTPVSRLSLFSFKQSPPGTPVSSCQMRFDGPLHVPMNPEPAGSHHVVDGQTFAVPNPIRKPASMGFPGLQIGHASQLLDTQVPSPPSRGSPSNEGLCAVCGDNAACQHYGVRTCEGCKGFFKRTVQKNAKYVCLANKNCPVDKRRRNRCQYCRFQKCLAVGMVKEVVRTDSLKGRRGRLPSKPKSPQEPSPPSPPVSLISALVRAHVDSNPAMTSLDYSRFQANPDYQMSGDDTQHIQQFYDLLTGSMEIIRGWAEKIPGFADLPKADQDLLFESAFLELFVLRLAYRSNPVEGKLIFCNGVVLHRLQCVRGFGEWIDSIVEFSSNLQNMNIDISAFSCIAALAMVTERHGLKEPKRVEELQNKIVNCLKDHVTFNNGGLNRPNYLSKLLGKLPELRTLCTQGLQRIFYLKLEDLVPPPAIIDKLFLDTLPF
Oxysterols receptor LXR-beta (Homo sapiens), sequence (P55055 whole entry, looked up, the tested form may be a part): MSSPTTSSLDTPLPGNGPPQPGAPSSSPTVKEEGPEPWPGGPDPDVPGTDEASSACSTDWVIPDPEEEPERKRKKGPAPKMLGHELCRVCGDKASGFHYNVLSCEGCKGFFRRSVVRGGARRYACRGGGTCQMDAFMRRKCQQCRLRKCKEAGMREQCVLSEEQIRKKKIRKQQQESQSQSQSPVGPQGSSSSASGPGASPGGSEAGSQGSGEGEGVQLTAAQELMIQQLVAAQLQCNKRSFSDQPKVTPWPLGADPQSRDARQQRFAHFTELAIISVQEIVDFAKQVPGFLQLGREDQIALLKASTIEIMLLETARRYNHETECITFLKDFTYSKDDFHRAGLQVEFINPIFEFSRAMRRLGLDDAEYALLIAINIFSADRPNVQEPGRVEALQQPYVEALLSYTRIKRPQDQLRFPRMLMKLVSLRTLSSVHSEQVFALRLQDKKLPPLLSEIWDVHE
Nuclear respiratory factor 1 (Homo sapiens), sequence (Q16656 whole entry, looked up): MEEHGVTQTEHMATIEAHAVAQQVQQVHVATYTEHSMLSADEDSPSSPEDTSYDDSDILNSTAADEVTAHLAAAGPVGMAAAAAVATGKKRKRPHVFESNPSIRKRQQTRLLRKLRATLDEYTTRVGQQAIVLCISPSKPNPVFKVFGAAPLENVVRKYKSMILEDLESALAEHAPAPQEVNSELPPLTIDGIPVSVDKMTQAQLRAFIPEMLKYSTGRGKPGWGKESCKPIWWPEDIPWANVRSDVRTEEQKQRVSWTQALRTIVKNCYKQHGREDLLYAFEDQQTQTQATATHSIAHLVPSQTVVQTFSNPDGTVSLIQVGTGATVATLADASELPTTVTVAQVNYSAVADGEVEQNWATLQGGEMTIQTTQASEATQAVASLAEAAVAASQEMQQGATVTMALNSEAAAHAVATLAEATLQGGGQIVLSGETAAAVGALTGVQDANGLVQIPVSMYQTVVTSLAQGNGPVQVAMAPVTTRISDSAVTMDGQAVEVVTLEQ
Myc proto-oncogene protein (Homo sapiens), sequence (P01106 whole entry, looked up, the tested form may be a part): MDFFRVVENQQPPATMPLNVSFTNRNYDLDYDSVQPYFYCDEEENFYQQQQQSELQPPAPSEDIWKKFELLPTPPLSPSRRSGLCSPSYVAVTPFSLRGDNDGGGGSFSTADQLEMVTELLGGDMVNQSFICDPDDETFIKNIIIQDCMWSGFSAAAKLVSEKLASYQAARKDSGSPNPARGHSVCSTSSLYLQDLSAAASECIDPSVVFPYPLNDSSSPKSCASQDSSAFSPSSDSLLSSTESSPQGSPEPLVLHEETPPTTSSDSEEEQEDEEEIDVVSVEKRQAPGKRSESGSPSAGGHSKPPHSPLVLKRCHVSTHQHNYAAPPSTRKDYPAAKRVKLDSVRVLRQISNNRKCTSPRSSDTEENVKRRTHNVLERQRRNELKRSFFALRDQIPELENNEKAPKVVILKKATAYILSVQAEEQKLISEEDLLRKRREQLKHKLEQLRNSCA
Transcriptional activator Myb (Homo sapiens), sequence (P10242 whole entry, looked up): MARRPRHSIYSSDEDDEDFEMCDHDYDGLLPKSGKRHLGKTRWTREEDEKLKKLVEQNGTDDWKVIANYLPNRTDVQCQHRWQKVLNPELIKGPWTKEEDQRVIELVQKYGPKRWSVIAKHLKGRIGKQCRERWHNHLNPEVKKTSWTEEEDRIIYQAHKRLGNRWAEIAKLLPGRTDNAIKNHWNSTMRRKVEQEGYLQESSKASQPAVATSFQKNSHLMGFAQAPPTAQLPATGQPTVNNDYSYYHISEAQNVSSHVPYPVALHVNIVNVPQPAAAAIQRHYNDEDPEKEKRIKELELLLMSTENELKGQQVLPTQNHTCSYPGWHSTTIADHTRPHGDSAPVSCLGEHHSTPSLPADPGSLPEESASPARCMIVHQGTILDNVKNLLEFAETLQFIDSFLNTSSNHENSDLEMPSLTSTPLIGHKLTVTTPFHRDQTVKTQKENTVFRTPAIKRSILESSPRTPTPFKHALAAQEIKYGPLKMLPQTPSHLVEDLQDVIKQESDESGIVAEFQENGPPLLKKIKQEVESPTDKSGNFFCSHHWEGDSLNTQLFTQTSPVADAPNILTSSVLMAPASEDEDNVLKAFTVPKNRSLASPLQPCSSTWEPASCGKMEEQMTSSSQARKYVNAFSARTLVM
Oxysterols receptor LXR-alpha (Homo sapiens), sequence (Q13133 whole entry, looked up, the tested form may be a part): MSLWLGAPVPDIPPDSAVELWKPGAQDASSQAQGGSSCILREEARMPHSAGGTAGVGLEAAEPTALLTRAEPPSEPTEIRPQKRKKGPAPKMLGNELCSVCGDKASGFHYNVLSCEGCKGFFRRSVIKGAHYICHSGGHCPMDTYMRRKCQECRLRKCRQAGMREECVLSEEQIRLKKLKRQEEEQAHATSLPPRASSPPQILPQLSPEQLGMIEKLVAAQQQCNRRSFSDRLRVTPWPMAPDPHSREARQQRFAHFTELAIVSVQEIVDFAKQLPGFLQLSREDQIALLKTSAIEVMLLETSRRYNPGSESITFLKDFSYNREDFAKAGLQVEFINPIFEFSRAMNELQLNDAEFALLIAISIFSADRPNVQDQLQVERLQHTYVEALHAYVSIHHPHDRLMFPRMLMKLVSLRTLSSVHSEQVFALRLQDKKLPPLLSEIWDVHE

As to `Nc1ccc(Oc2ccc(N)cc2)cc1`, the molecule was called inactive in assay [1], in [2], in [3], in assay [4], in assay [5] and in [6]. Also, the outcome in assay [7], in assay [8], in assay [9], in assay [10], in assay [11] and in assay [12] was inactive. For the same molecule, the outcome in [13], in [14], in [15], in assay [16] and in [17] was inactive.
Usually AC50 stands for the concentration giving half of the maximal activity seen. For `C[C@]12C=CC3=C4CCC(=O)C=C4CC[C@H]3[C@@H]1CC[C@@H]2O`, the outcome in [18], in [2], in assay [19], in assay [3], in [4] and in [5] was inactive. In addition, the call in [6], in [7], in assay [8], in assay [9], in assay [10] and in [11] was inactive. The outcome in assay [12], in assay [14], in assay [16] and in [17] was inactive. In addition, the half-maximal activity concentration (AC50) in assay [8] was 11.9 µM (active); in assay [10] it was 19.8 µM (active) and 70.6 µM (active) and 40.3 µM (active); in assay [11] it was 17.5 µM (active) and 11.3 µM (active); in assay [12] it was 71.1 µM (active) and 13.9 µM (active) and 9.62 µM (active); in assay [20], 7.23 µM (active); in assay [15] it was 9.42 µM (active).
`CC(C)(C)C(O)(CCc1ccc(Cl)cc1)Cn1cncn1` (stereo not drawn): the molecule was called inactive in assay [1], in [3], in assay [4], in assay [6], in [7] and in assay [8]. Besides, the call in assay [9], in assay [10], in assay [12], in [13], in assay [14] and in assay [15] was inactive. Further, the result in [16] was inactive. Also, the concentration at half-maximal activity (AC50) in [11] is 88.8 µM (active).
